The source made the active and inactive calls.
Experiments:
[1] = adipocyte viability effects, profiling panel, cell-based, 3T3-L1 adipocytes, calcein-AM fluorescence, 48 h, basal (AID 1163); details: 3T3-L1 adipocytes viability, higher = more signal
[2] = HepG2 cell viability effects, profiling panel, calcein-AM fluorescence, 48 h, basal (AID 1164); details: higher = more signal
[3] = MM1S cell viability effects, profiling panel, calcein-AM fluorescence, 48 h, basal (AID 1165); details: higher = more signal;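 also: viability of MM1S multiple myeloma cells under basal unstimulated conditions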
[4] = basal RPMI8226 viability, no added stimulus, profiling panel, cell-based, calcein-AM fluorescence, 48 h, PK04 Diversity Set (AID 1166); details: RPMI8226 myeloma viability, higher = more signal;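 also: cells grown under basal conditions without added stimulus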
[5] = basal HepG2 mitochondrial membrane potential changes, profiling panel, cell-based, JC-1 fluorescence, 24 h, 100 nL compound (AID 1167); details: higher = more signal
[6] = basal 3T3-L1 adipocyte mitochondrial potential changes, profiling panel, cell-based, JC-1 fluorescence, 3T3-L1 adipocytes, 24 h, 100 nL compound (AID 1168); details: JC-1 mitochondrial fluorescence, higher = more signal, called active from +8 up or from −8 down
[7] = basal RPMI8226 mitochondrial membrane potential changes, profiling panel, cell-based, JC-1 fluorescence, 24 h, 100 nL compound (AID 1169); details: RPMI8226 myeloma, JC-1 mitochondrial potential fluorescence, higher = more signal
[8] = basal MM1S mitochondrial membrane potential changes, profiling panel, cell-based, JC-1 fluorescence, 24 h, 100 nL compound (AID 1170); details: higher = more signal
[9] = A549 lung cancer cell viability effects, profiling panel, resazurin fluorescence, 24 h, PK04 Diversity Set (AID 1171); details: higher = more signal, called active from +8 up or from −8 down
[10] = HepG2 liver cancer cell viability effects, profiling panel, resazurin fluorescence, 24 h, PK04 Diversity Set (AID 1172); details: higher = more signal
[11] = basal S. cerevisiae growth modulation, no modifier, primary screen, OD600, strain BY4716, 24 h, basal condition (AID 1173); details: OD600, 24 h, higher = more signal, called active from +8 up or from −8 down
[12] = MM1S myeloma cell viability, profiling panel, resazurin fluorescence, basal, 24 h, PK04 Diversity Set (AID 1174); details: higher = more signal, called active from +8 up or from −8 down;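 also: MM1S multiple myeloma cell line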
[13] = molecular target: Dihydroorotate dehydrogenase (quinone), mitochondrial (Plasmodium falciparum (isolate 3D7)) (UniProt Q08210); assay: PfDHODH enzyme inhibitors, primary screen, biochemical, C-terminal His tag, absorbance 600 nm (AID 1175); details: DCIP absorbance 600 nm, higher = more signal, called active from +8 up or from −8 down;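 also: recombinant parasite enzyme with a five histidine tag at its C terminus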
Dihydroorotate dehydrogenase (quinone), mitochondrial (Plasmodium falciparum (isolate 3D7)), sequence (Q08210 whole entry, looked up): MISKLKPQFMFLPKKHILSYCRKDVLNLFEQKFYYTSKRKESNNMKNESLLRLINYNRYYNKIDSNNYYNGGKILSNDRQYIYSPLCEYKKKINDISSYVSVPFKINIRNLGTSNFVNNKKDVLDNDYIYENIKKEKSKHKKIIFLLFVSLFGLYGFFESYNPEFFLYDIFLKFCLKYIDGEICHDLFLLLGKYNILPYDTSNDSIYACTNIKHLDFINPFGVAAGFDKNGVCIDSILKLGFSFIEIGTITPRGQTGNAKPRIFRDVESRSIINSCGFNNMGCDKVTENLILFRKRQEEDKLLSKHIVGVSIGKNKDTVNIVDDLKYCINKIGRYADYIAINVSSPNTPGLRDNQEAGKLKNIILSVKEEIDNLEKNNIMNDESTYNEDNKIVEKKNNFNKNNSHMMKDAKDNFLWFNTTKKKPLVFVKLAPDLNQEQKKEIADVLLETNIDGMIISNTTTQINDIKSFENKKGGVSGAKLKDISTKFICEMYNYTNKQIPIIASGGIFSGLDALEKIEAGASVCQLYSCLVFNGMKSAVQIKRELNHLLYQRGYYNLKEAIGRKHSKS

[14] = S. cerevisiae RM11-1a growth modifiers, primary screen, strain RM11-1a, OD600, basal, 24 h (AID 1177); details: OD600, 24 h, higher = more signal, called active from +8 up or from −8 down;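 also: cultures grown under basal conditions with no added stressor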
[15] = E. coli acrAB mutant growth effects, primary screen, E. coli filamentation inducers, strain DRC39, OD650, 24 h (AID 1178); details: higher = more signal, called active from +8 up or from −8 down;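 also: growth measured as culture turbidity by optical density at 650 nm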
[16] = E. coli acrAB mutant growth effects, primary screen, E. coli filamentation inducers, strain DRC39, OD650, 48 h (AID 1179);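 also: screen aims at cell division blockers that make cells filament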; details: E. coli DRC39 delta-acrAB growth, higher = more signal, called active from +8 up or from −8 down
[17] = RPMI8226 myeloma cell viability, profiling panel, resazurin fluorescence, basal, 24 h, PK04 Diversity Set (AID 1180); details: higher = more signal;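 also: RPMI8826 multiple myeloma cell line at 5000 cells per well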
[18] = molecular target: E3 ubiquitin-protein ligase XIAP (Homo sapiens) (UniProt P98170); assay: XIAP binders, primary screen, biophysical, small-molecule microarray, fluorescence 635 nm (AID 1181); details: small-molecule microarray binding, higher = more signal;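 also: score merges 667 nm emission and signal to noise over triplicate slides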
E3 ubiquitin-protein ligase XIAP (Homo sapiens), sequence (P98170 whole entry, looked up): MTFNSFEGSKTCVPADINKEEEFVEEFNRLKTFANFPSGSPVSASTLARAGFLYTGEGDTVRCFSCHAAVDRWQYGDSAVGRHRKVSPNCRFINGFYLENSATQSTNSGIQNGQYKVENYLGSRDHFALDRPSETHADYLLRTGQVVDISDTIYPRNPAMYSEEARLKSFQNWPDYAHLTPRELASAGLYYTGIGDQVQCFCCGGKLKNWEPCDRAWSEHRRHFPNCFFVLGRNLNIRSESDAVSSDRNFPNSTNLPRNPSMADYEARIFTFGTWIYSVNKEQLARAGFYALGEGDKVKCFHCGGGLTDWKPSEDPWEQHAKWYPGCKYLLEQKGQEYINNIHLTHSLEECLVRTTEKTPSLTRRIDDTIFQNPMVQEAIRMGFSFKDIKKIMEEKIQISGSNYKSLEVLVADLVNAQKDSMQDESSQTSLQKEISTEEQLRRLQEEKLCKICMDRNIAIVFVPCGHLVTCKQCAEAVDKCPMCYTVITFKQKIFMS

[19] = tested on: XIP peptide (Xip251-270) binding; assay: small-molecule binders of XIP peptide, primary screen, biochemical, small-molecule microarray, fluorescence 635/667 nm, 0.1 µg/mL protein (AID 1182); details: fluorescent protein binding, 635 nm, higher = more signal, called active from +8 up or from −8 down
XIP peptide (Xip251-270) = assay: small-molecule binders of XIP peptide, primary screen, biochemical, small-molecule microarray, fluorescence 635/667 nm, 0.5 µg/mL protein (AID 1183); details: small-molecule microarray binding, fluorescence 635 nm; higher = more signal

| SMILES | z-score [1] | z-score [2] | z-score [3] | z-score [4] | z-score [5] | z-score [6] | z-score [7] | z-score [8] | z-score [9] | z-score [10] | z-score [11] | z-score [12] | composite z-score [13] | z-score [14] | z-score [15] | z-score [16] | z-score [17] | composite z-score [18] | composite z-score [19] | composite z-score (XIP peptide (Xip251-270)) |
| --- | --- | --- | --- | --- | --- | --- | --- | --- | --- | --- | --- | --- | --- | --- | --- | --- | --- | --- | --- | --- |
| C=CCC(OC(C)=O)[C@@H]1[C@@H](N(Cc2cccc3ccccc23)C(=O)Cc2ccc(OC)cc2)c2cc(OCCCO)ccc2N1C(=O)Cc1ccc(OC)cc1 (stereo not given in full) | 1.47 | 0.691 | 1.76 | -1.55 | 2.38 | 0.847 (inactive) | -0.44 | 0.791 | 0.493 (inactive) | -0.197 | -1.63 (inactive) | 0.844 (inactive) | 0.363 (inactive) | -0.27 (inactive) | 1.51 (inactive) | 0.443 (inactive) | 0.666 | 0.183 | -0.203 (inactive) | -0.665 |
| CC(C)C[C@@H]1NC(=O)[C@@]23C(=O)N[C@@H](Cc4ccccc4)C2[C@H](C)[C@@]2(C)O[C@H]2C3/C=C/CC/C=C/CNC(=O)[C@@H](C)NC1=O (stereo not given in full) | 1.98 | -0.309 | 0.827 | -0.386 | 1.82 | 0.918 (inactive) | -0.205 | 2.11 | -0.613 (inactive) | -0.589 | -1.92 (inactive) | 0.603 (inactive) | 0.596 (inactive) | -0.209 (inactive) | 2.5 (inactive) | 1.34 (inactive) | 0.866 | -0.227 | -0.804 (inactive) | -0.0387 |
| COCCOC(=O)N1C(=O)[C@@]2(c3cc(C#CC4(O)CCCCCC4)ccc31)[C@H](c1ccccc1OCCO)N1[C@H](c3ccccc3)[C@H](c3ccccc3)OC(=O)[C@H]1[C@@H]2C(=O)Nc1nc2ccccc2s1 | 1.65 | -0.133 | -2.71 | -4.28 | -2.52 | 1.52 (inactive) | -1.14 | -0.807 | 0.611 (inactive) | 0.189 | 1.15 (inactive) | -0.326 (inactive) | 0.764 (inactive) | 2.77 (inactive) | -0.0438 (inactive) | 0.61 (inactive) | -0.346 | -0.0765 | 1.65 (inactive) | 0.649 |
| CC(C)(C)OC(=O)CC[C@@]1(C(=O)N2CCOCC2)N=C(c2ccc(OCCCO)cc2)O[C@@H]1c1ccccc1 | 0.861 | -0.215 | 0.317 | 0.414 | 0.652 | 1.08 (inactive) | -0.959 | 0.609 | 1.6 (inactive) | 0.957 | 0.0776 (inactive) | 1.43 (inactive) | 0.464 (inactive) | 0.732 (inactive) | 2.19 (inactive) | 0.869 (inactive) | 1.53 | 0.105 | 1.6 (inactive) | -0.326 |
| C/C=C/[C@@H](CCn1cc(CCO[Si](C(C)C)(C(C)C)C(C)C)nn1)[Si](C)(C)c1ccc(OC)cc1 | 0.925 | 0.359 | -1.17 | -1.21 | 3.71 | 1.12 (inactive) | 0.236 | 2.03 | 7.86 (inactive) | 4.46 | -2.21 (inactive) | 1.91 (inactive) | -1.14 (inactive) | -4 (inactive) | 2.42 (inactive) | 1.89 (inactive) | 5.22 | -0.169 | -0.411 (inactive) | -1.48 |

From PubChem BioAssay
